JMJD2A Tudor inh – JMJD2A Tudor domain (human) inhibition; AlphaScreen JMJD2A-Tudor / H3K4me3 peptide binding; hit rate 4.4% among 390,000; AID 504339; Potency, µM (series often up to 114 µM), for the others: top-dose activity change, negative = inhibition, hits mostly inhibitors; further: potency means the concentration at half of the fitted maximal effect; on the % scale 0 is the no-effect control and ±100 the full control effect; nearly all actives have a fitted effect of over 50% in size
Six1-Eya2 blk – inhibitors of human Six1/Eya2 interaction. AlphaScreen GST-Six1/His-Eya2 binding, biochemical; hits give low values. hit rate 0.56% among 360,000. Q15475+O00167. activity change, % (test concentration not listed). AID 651725; in the data active means activity change below about -65%; inconclusive means mostly about -30% to -63%; further: on the % scale 0 is the no-effect control and ±100 the full control effect
Target sequence (O00167 whole entry, looked up): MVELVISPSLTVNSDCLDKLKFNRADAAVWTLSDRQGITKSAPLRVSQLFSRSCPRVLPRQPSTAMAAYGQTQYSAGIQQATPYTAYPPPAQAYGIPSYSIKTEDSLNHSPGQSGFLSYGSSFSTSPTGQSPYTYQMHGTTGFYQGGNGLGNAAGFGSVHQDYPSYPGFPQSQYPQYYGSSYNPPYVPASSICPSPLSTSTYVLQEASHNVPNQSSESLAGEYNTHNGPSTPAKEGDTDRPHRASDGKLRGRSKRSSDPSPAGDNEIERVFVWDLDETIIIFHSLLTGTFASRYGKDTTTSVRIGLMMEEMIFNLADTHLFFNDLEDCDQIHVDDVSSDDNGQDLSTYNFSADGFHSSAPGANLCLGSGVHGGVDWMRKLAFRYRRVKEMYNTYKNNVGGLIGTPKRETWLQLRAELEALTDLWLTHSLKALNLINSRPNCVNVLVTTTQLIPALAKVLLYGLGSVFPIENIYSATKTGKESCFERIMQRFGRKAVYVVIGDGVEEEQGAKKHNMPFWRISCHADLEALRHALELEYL
Target sequence (Q15475 whole entry, looked up): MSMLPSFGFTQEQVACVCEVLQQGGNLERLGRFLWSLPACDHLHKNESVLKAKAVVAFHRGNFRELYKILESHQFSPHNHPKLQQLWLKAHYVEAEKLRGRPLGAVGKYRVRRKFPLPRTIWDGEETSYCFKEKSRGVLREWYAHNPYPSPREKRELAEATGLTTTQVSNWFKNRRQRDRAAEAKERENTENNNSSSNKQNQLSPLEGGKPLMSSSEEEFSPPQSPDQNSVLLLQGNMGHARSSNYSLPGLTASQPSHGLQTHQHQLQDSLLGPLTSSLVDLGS
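Six1/Eya2 binding was read as AlphaScreen signal after compounds were pinned into GST-Six1 plus His-tagged Eya2 (5X stock 250/500 nM) in pH 8.0 Tris/NaCl/TCEP buffer, beads added, then incubated 1 h, 37 C, dark.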
G9a block – G9a (human) methyltransferase inhibition | hit rate 8.8% among 350,000 | Q96KQ7 | G9a H3K9 monomethylation, AlphaScreen, 2 h | Potency, µM (titrated, usually from 102 µM), without a hit: top-dose activity, negative = inhibition, most hits filed as inhibitors; further: potency means the concentration at half of the fitted maximal effect; on the % scale 0 is the no-effect control and ±100 the full control effect; nearly all actives have a fitted effect of over 75% in size
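AlphaScreen detection with an anti-monomethyl H3K9 antibody quantified product after a 2 h room-temperature reaction containing 500 nM biotinylated H3K9 peptide, 20 µM SAM and 20 nM enzyme, which had been preincubated 15 min with compound.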
BAZ2B block – inhibitors of human BAZ2B bromodomain. Q9UIF8. AlphaScreen BAZ2B-H3K14Ac peptide displacement. Potency, µM (doses to about 114 µM), inactives show top-dose activity change, negative = inhibition, most hits filed as inhibitors. hit rate 4.4% among 360,000; further: potency means the concentration at half of the fitted maximal effect; on the % scale 0 is the no-effect control and ±100 the full control effect; nearly all actives have a fitted effect of over 60% in size
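AlphaScreen displacement of biotin-H3(5-23)K14Ac peptide (50 nM final) from BAZ2B (50 nM final) in PBS pH 7.4, 0.01% Tween-20; complex preformed 30 min RT, then compounds (top 110 uM) 30 min RT, beads 20 min dark.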
CtBP-E1A blk – inhibitors of CtBP/E1A interaction; AlphaScreen GST-E1A/His-CtBP binding, 1536-well; hits give low values; activity change, % (concentration not given with the values); hit rate 0.49% among 340,000; AID 651724; in the data active means activity change below about -65%; inconclusive means mostly about -30% to -63%; further: on the % scale 0 is the no-effect control and ±100 the full control effect
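Homogeneous bead-based format: GST-tagged E1A captured on glutathione donor beads, His-tagged CtBP on nickel acceptor beads; compounds precede bead addition by 2 h at 37 °C.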
HP1b chromo inh – HP1-beta chromodomain-methylated histone interaction inhibition; AlphaScreen HP1-beta / biotin-H3K9me3 peptide binding; Potency, µM (highest dose often 114 µM), inactives show at the highest dose activity change, negative = inhibition, usual class: inhibitors; hit rate 0.56% among 390,000; further: potency means the concentration at half of the fitted maximal effect; nearly all actives have a fitted effect of over 70% in size
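Compound inhibition of the preformed complex between 50 nM HP1-beta and 50 nM biotinylated H3K9me3 peptide was read by AlphaScreen. Buffer was PBS pH 7.4 with 0.01% Tween-20. Incubations ran 30 min at room temperature, with 10 ug/mL donor/acceptor beads.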
An asterisk follows results filed as active; ? = inconclusive; . = no result given; [ ] = remark or other dose. Rows were chosen to be rich in hits. Some 10% of all compounds tested hit in one or more screens of this group. Unless noted, the call rests on the fitted dose curve; in most records, active means well fitted inhibition curve with a large enough effect; inconclusive means small, poorly fitted or top-dose-only effect; inactive means no such curve, though single readings can be large or run the other way.

SMILES	JMJD2A Tudor inh	Six1-Eya2 blk	G9a block	BAZ2B block	CtBP-E1A blk	HP1b chromo inh
COc1ccc(/C=N/NC2=NS(=O)(=O)c3ccccc32)cc1	-14%	-4	-22%	-7%	.	29%
COc1cccc(NC(=O)CSC2=Nc3ccccc3C3=NC(CC(=O)NCc4ccc5c(c4)OCO5)C(=O)N23)c1 (stereo not drawn)	-15%	.	1%[59 µM]	-31%	.	12%
CC1CN(C(=O)N2CCC(C(=O)NCc3cccs3)CC2)c2cc(Cl)ccc2O1 (stereo not drawn)	-32%	.	?	?	.	?
CCOc1ccccc1C=NN1CCCCCC1	45µM*	-23	.	.	-11	?
[O-]c1n[n+](-c2ccc(Cl)cc2)cc2ccccc12	14µM*	-3	35µM*	-10%	-9	4%
O=C1NC(=Nc2ccccc2Cl)S/C1=C\c1cccc([N+](=O)[O-])c1	?	-10	?	50µM*	2	32%
CC1CC(C)CN(Cc2nc(N)nc(Nc3ccccc3)n2)C1 (stereo not drawn)	?	-5	.	?	-4	22%
COc1cc(C(=O)N2CCCCCCC2)cc(OC)c1OC	.	.	-3%[12.7 µM]	.	.	.
C/C(=N\Nc1nncc2ccccc12)c1ccc(OCC(=O)N(C)C)cc1	-24%	-10	45µM*	?	-3	-18%
Cc1cc(C)n2c(Nc3ccc4c(c3)OCCO4)c(C3CC3)nc2n1	.	-3	.	.	1	.
NCCNC(=O)c1ccc(Cl)cc1	.	.	51%[12.7 µM]	.	.	.
COCCCNC(=O)C1CCC(Cn2c(=O)c3sccc3n(C)c2=O)CC1 (stereo not drawn)	-15%	.	21%[59 µM]	-8%	.	107%
CCc1ccc(S(=O)(=O)Nc2cc3c(cc2C)n(C)c(=O)c(=O)n3C)cc1	-19%	.	2%[59 µM]	-10%	.	-25%
Cc1cc(C)c(C(=O)OCC(=O)NC(=O)c2ccccc2)c(C)c1	-9%	0	7%	-1%	1	31%
CC(C)c1nc(CNC(=O)CC2C(=O)NCCN2Cc2ccc(F)cc2Cl)cs1 (stereo not drawn)	-29%	-10	.	-13%	-2	36%
Cc1cc(=O)[nH]c(N/N=C/c2ccc(-c3ccc(F)cc3)o2)n1	-5%	-85*	2%	9%	-82*	35%
Cc1ccc(Cl)c2c1NC(=O)C2(O)CC(=O)c1ccc(F)cc1 (stereo not drawn)	-14%	1	-12%[59 µM]	2%	3	9%
OCCNc1nc(N2CCCCC2)nc2ccccc12	-8%	-5	.	12%	1	44%
O=C(c1ccccc1)c1ccc(OCC(O)CNCc2ccc(F)cc2)cc1 (stereo not drawn)	5µM*	0	5µM*	35µM*	0	-10%
O=[N+]([O-])c1ccc(O)c2ncccc12	22µM*	-91*	?	3.5µM*	-96*	-4%
COc1cc(CN2CCSCC2)c([N+](=O)[O-])cc1OC	2.2µM*	-2	.	?	7	?
CCN1CCN(CCCN(Cc2ccco2)C(=S)Nc2cc(Cl)ccc2C)CC1	-8%	-1	28µM*	-9%	-3	4%
COc1cc(NC(C)C(=O)N2CC(C)OC(C)C2)cc(OC)c1 (stereo not drawn)	3.2µM*	-7	?	40µM*	-1	16µM*
COC(=O)c1ccc(COc2ccc(/C=N/Nc3nc(C)cc(=O)[nH]3)cc2)cc1	-23%	13	-1%[59 µM]	-7%	.	70%
COc1ccc(C(=O)C2CCCN(Cc3cc(Cl)ccc3O)C2)c(OC)c1 (stereo not drawn)	15%	-2	.	45%	6	60%
SMILES	JMJD2A Tudor inh	Six1-Eya2 blk	G9a block	BAZ2B block	CtBP-E1A blk	HP1b chromo inh
N#Cc1ccc(OCC(=O)Nc2ccncc2)cc1	-2%	2	50µM*	-11%	-4	35%
CC(C)c1ccc(/C=C(\c2nc3ccccc3[nH]2)S(=O)(=O)c2ccccc2)cc1	-14%	2	6%[59 µM]	-31%	-1	0%
CN(C)c1ccc(/C=N/N(CCC(=O)NC(C)(C)C)C2=NS(=O)(=O)c3ccccc32)cc1	-7%	19	-14%	-2%	1	14%[57 µM]
CCOC(=O)c1cnc2cc(-c3ccc(OCC)cc3)nn2c1-c1ccccc1	5%	.	9%[59 µM]	7%	.	47%
CC1=C(CC(=O)c2ccccc2)C(=O)c2ccccc2C1=O	35µM*	?	32µM*	22µM*	-20	?
COc1ccc(CC(N)c2csc(Nc3cccc(OC)n3)n2)cc1 (stereo not drawn)	.	-8	.	.	-21	.
COc1ccc(C2c3cc(OC)c(OC)cc3CC(=O)N2c2ccc(C)c(F)c2)cc1 (stereo not drawn)	?	.	?	-35%	.	11%
CCC(C)c1ccc(OCC(=O)Nc2ccc(-c3nc4ncccc4o3)cc2)cc1 (stereo not drawn)	-12%	.	-7%[59 µM]	-12%	.	36%
CN1N=C(C(=O)N2CCc3c([nH]c4ccccc34)C2c2ccccc2Cl)CCC1=O (stereo not drawn)	32µM*	0	?	-15%	1	-23%
O=C(/C=C\c1ccccc1)Nc1ccc(NC(=O)c2ccco2)cc1	10µM*	1	-7%	-9%	9	?
Cc1ccc(Cl)cc1-n1c(=O)cc(N2CCN(c3ccccc3)CC2)[nH]c1=O	-7%	.	-2%[59 µM]	-5%	.	2%[57 µM]
CCN(C(=O)c1sc2nc3n(c(=O)c2c1C)CCCCC3)c1ccc(OC)cc1	79µM*	.	5.6µM*	35µM*	.	13%
CC(C)(C)c1ccc(-c2nnc(SCC(=O)O)n2N)cc1	-11%	2	45µM*	1%	11	42%
CCOC(=O)c1c(NC(=O)c2cc(-c3ccc(Br)cc3)on2)sc(C)c1C	-19%	.	2.8µM*	3%	.	-10%
COc1ccc(C2/C=C\CN(S(=O)(=O)c3ccc(C)cc3)C(C)C(=O)N2Cc2ccc(F)cc2)cc1 (stereo not drawn)	-20%	.	.	.	.	25%
Cc1ccc(Nc2c(-c3ccc(C)o3)nc3cccc(C)n23)cc1	45µM*	.	18µM*	25µM*	.	?
Cc1noc(-c2ccc(-c3noc(-c4cccc(F)c4)n3)cc2)n1	-9%	.	8%[59 µM]	5%	.	27%[57 µM]
CC(C)OCC(O)CN1CCN(CC(O)COc2ccc3c(c2)OCO3)CC1 (stereo not drawn)	-9%	1	-26%[59 µM]	1%	-1	12%
Nc1nc(-c2ccco2)nn1C(=O)c1cccnc1	-6%	1	50µM*	7%	-9	63%
O=C(c1ccco1)N1CCN(S(=O)(=O)c2ccc(C3CCCCC3)cc2)CC1	-13%	-3	2%[12.7 µM]	8%	1	17%
O=C(c1cc2c(s1)CCCC2)n1cccn1	113%	15	56%[59 µM]	147%	13	254%
CC(C)N1C(=O)S/C(=C\c2ccc(-c3ccc(Cl)c(C(=O)O)c3)o2)C1=O	79µM*	-20	40µM*	-34%	.	-11%
CCN(CC)c1ccc(NC(=O)COc2ccc(N(C)S(=O)(=O)c3cccs3)cc2)cc1	?	?	7.9µM*	10µM*	?	-22%

Bioassay records: PubChem, National Center for Advancing Translational Sciences (NCATS)
